tim23-1 inh – inhibits growth of tim23-1 mutant yeast. AID 463212. S. cerevisiae tim23-1 growth, BacTiter-Glo luminescence, 24 h. actives 1.3% (n = 330,000). inhibition, % at 20 µM;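 active = growth inhibition of the mutant yeast at or above 50%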;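 also: temperature-sensitive mutant grown at 25 °C; plate controls were DMSO-treated mutant yeast for no effect and medium wells lacking yeast for full effect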
NALP1 inh – inhibitors of NALP1 inflammasome in yeast. actives 0.61% (n = 280,000). inhibition, % at 10 µM. AID 2071. S. cerevisiae NALP1/ASC/caspase-1 growth, X-gal OD620, 72 h; in the data active = inhibition mostly above about 24%, no sharp cut-off; inactive = mostly below about 32%
tim10-1 inh – tim10-1 yeast growth inhibition. S. cerevisiae tim10-1 ts strain growth, BacTiter-Glo, 24 h. inhibition, % at 20 µM. actives 2.2% (n = 330,000);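 active = inhibition of at least 40%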;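 also: mutant grown at 25 °C; 0% = DMSO wells with yeast and 100% = wells holding no yeast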
TIM10 inh – inhibits growth of TIM10 yeast strain | S. cerevisiae TIM10 strain growth, BacTiter-Glo luminescence, 24 h | inhibition, % at 10 µM | actives 1.4% (n = 330,000) | AID 463195;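 active = inhibition of 40% or more at the single tested concentration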;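 also: wild-type TIM10 isogenic control strain grown at permissive 25 °C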
NLRP3 yeast inh – inhibitors of NALP3 inflammasome in yeast; Yeast reconstituted NLRP3/ASC/caspase-1, beta-gal luminescence, 24 h; inhibition, % at 10 µM; actives 0.39% (n = 330,000); AID 2825;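 active = inhibition of 50% or more; inactive = inhibition below 50%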;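 also: plate controls were induced DMSO wells for no effect and uninduced yeast grown without galactose for full effect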
An asterisk follows results filed as active; / = no result given. Most compounds without a hit are left out; they make up all but 4.1% or so of the library.

SMILES	tim23-1 inh	NALP1 inh	tim10-1 inh	TIM10 inh	NLRP3 yeast inh
CCN(CC)C(=O)[C@H]1C[C@H](CC(=O)NCc2cccc(C(F)(F)F)c2)C(=O)N2CCc3c([nH]c4cc(CCC(=O)N(C)C)ccc34)[C@]12C	22.2	/	15.4	-0.7	/
CC(C)c1nnc(NC(=O)c2nc(S(=O)(=O)Cc3ccccc3)ncc2Cl)s1	9.4	-24.3	-5.3	3.9	5.9
Nc1ccc(-n2cnc3cc([N+](=O)[O-])ccc32)cc1	11.1	9.6	10.3	7.5	33.8
CN(C)CCCN(C(=O)c1ccc2c(c1)CCCC2)c1nc2ccc(Cl)cc2s1	47.0	82.3*	1.7	29.4	33.2
O=C(N/N=C/c1ccc(Cl)cc1)C(=O)N1CCCCCC1	23.9	24.7*	-9.7	10.1	10.8
O=C(/C=C/c1ccccc1)NCC(=O)N/N=C/c1cccs1	12.2	-0.9	14.9	9.3	-7.1
CC(=O)c1c(-c2ccccc2)c2cc(Cl)ccc2[nH]c1=O	-12.9	30.4*	-3.4	4.8	3.3
O=C(N/N=C/c1cc(Cl)ccc1O)c1ccc(Br)cc1	/	45.7*	/	/	/
CCCCn1c(N)c(N(CC)C(=O)C2CCN(C(=O)c3ccccc3C)CC2)c(=O)[nH]c1=O	5.8	/	4.9	0.4	2.9
CCN(CC)c1ccc(/C=C2/SC(=O)N(C(C)C)C2=O)o1	/	57.7*	/	/	/
Nc1nc2nccc(-c3ccc(Cl)cc3)n2n1	16.8	36.3*	-6.0	25.3	33.6
CCOC(=O)N1CCN(CC(=O)Nc2sccc2C#N)CC1	6.4	-7.5	12.0	2.1	13.2
O=C(NCCn1cccn1)C1CCC(=O)N(CCc2ccccc2)C1 (stereo not given)	1.8	-0.1	-2.7	-7.4	8.4
Cc1cc(C)nc(N2CCC(C(=O)NNC(=O)c3ccc(Cl)cc3)CC2)n1	-7.1	/	-4.9	-3.7	-3.0
CCC(C)[C@H](NC(=O)C1CCN(C(=O)[C@H](Cc2ccccc2)NS(=O)(=O)c2ccc(C)cc2)CC1)C(=O)O (stereo not given in full)	3.0	4.3	15.5	-2.3	-9.4
CN(c1ccccc1C(=O)N1CCN(Cc2ccc3c(c2)OCO3)CC1)S(C)(=O)=O	2.6	35.9*	-1.3	5.6	22.7
CCOC(=O)CNC(=O)CSc1nc(C)cc(C)c1C#N	2.4	37.1*	9.3	-4.7	10.4
CCC(=O)n1nc(-c2ccc(OC)cc2)nc1N	14.7	24.2*	11.9	-10.8	5.7
Cc1[nH]c2ccccc2c1NC(=O)CN1CCN(c2cccc(C(F)(F)F)c2)CC1	5.6	38.8	24.5	21.0	10.0
COc1ccc(S(=O)(=O)NCC2CCCN(Cc3cccnc3)C2)cc1 (stereo not given)	8.8	32.2*	4.7	3.0	18.8
C=CCN1C(=O)/C(=C\c2ccc(OC(=O)c3ccco3)c(OC)c2)SC1=S	1.7	29.6*	21.2	21.0	-6.6
Clc1cccc(OCCN2CCN(CCOc3cccc(Cl)c3)CC2)c1	-131.6	64.3*	-47.1	-36.5	40.1
CCOc1ccccc1NC(=O)C(CC(C)C)NC(=O)C1CCC(C)CC1 (stereo not given)	4.3	42.9*	15.9	-5.0	4.8
COc1ccc(Cn2c(=O)[nH]c3cc(C(=O)N4CCN(Cc5ccccc5)CC4)ccc3c2=O)cc1	6.4	26.9*	7.3	1.8	-1.5
C=CCNc1nc(Nc2cc(Cl)ccc2OC)nc(OC)n1	0.1	24.6*	16.3	-0.2	19.3
SMILES	tim23-1 inh	NALP1 inh	tim10-1 inh	TIM10 inh	NLRP3 yeast inh
CC(=O)c1cccc(NC(=S)NC(=O)c2ccc(C)cc2Cl)c1	-2.8	37.2*	12.4	11.7	8.7
COC(=O)CCn1c(C)cc(C(=O)COc2ccccc2C(N)=O)c1C	-15.1	6.4	9.4	7.6	-2.2
Cc1ccc(N=CNc2ccc(C)cc2C)c(C)c1	-9.9	41.4*	-18.2	-14.1	10.5
COc1cc(NC(C)CCc2ccccc2)cc(OC)c1OC (stereo not given)	15.4	13.5	-3.8	0.9	11.6
O=S(=O)(c1ccc(F)cc1)n1ccc(-c2cccc(OCc3c(F)cccc3Cl)c2)n1	/	27.9*	/	/	/
COc1ccc(NC(=O)c2cc(-c3cccnc3)nc3ccc(C)cc23)cc1OC	/	33.9*	/	/	/
O=C(CSc1nc2ccccc2s1)Nn1cnnc1	-0.4	24.2*	-0.5	-13.1	-12.3
C=C(C)C1Cc2nc(N)nc(C)c2C1 (stereo not given)	-7.6	32.8	3.3	4.4	-1.1
COc1ccc(S(=O)(=O)NCCOc2ccccc2)cc1C	14.4	50.1*	19.9	-1.3	8.9
CCCCn1c(N)c(N(CC(C)C)C(=O)c2oc3ccc(OCC)cc3c2C)c(=O)[nH]c1=O	8.3	36.3*	-3.2	3.0	10.7
COc1cc(/C=C2/CCC/C(=C\c3cc(O)c(OC)c(Cl)c3)C2=O)cc(Cl)c1O	10.2	23.9*	3.9	2.2	18.1
CCNc1ccc(Br)cc(C(=O)/C=C/c2ccc(Cl)cc2)c1=O	24.8	28.7	12.9	24.2	19.6
COc1ccccc1-c1noc(CSc2nc(N)cc(=O)[nH]2)n1	-7.7	32.7*	-0.1	3.4	-0.9
C/C(=N/NS(=O)(=O)c1ccc(Cl)cc1)c1ccncc1	12.6	17.5	25.2	17.0	3.6
CNC(=O)c1ccccc1S(=O)(=O)c1ccccc1C#N	13.1	28.0*	10.7	1.8	5.9
Cc1c(NC(=O)Nc2cc(Cl)ccc2Cl)c(=O)n(-c2ccccc2)n1C	3.0	11.3	-9.9	13.7	8.6
Cc1ccc(NC(=O)/C=C\C(=O)NCC(=O)O)cc1C	17.2	56.9*	23.4	15.1	5.1
O=C(Cc1cccc2ccccc12)N1CCN(c2ncccn2)CC1	10.1	10.1	27.4	2.0	19.8
CC(=O)c1ccccc1NC(=O)COC(=O)CCC1CCCC1	9.9	/	6.1	-4.8	13.6
C=CCNc1nc2ccccc2nc1NS(=O)(=O)c1ccc(F)cc1	38.8	-10.1	32.4	-2.8	6.6
CCOC(=O)c1c(C)n(C)c2ccc(OC)c([N+](=O)[O-])c12	-2.1	22.1*	5.5	5.9	17.0
Cn1c(N)c(C(=O)CSc2nnc(-c3ccccc3F)n2C2CC2)c(=O)n(C)c1=O	6.6	34.3*	5.6	7.6	12.3
CN(CC(=O)Nc1ccc(Cl)cc1)S(=O)(=O)c1cccc2cccnc12	41.6	37.3*	33.1	20.7	15.9
CC(=O)Nc1nc2c(s1)CCc1ccccc1-2	10.7	21.5	9.0	0.1	8.6
COc1cc(NC(=O)Cc2ccc(Cl)cc2)ccc1NC(=O)c1ccco1	14.3	37.7*	16.9	16.4	15.0
COc1ccc(N(CC(=O)Nc2ccc(S(=O)(=O)N3CCOCC3)cc2)S(=O)(=O)c2ccc(F)cc2)cc1	1.6	14.0	5.4	4.8	-9.8
CCCCOc1ccc(C(=O)O)cc1	8.0	19.9*	7.2	5.5	45.2

Bioassay records from PubChem.
